Results taken from PubChem BioAssay AID1159580 (chemical genetic matrix, 2015).
The whole screen tested about 5,500 compounds, of which about 2,000 (36%) were called active. About 18% were inconclusive and are not listed. Rule as the data show it: active = normalized growth mostly below about 0.91 (no sharp cut-off); inconclusive = no clear call, values can overlap the other calls; inactive = mostly above about 0.92. The list shows a part of the results.

Experiment: chemical genetic growth profiling, strain panel (AID 1159580);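 also: tested at 20 µM; growth read once vehicle control cultures reached saturation at 30 °C; 1 = growth at the plate median or of vehicle wells; lower values mean less growth of the strain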
Conditions: growth OD

Measured: normalized growth

COc1cc2c3cc1Oc1cc(ccc1O)OC1c4c(cc(OC)c(O)c4Oc4ccc(cc4)CC3N(C)CC2)CCN1C (stereo unspecified)
inactive: S. cerevisiae deletion strains, locus YAL013W, strain DEP1, active compounds read low 0.992 | S. cerevisiae deletion strains, locus YBR021W, strain FUR4, active compounds read low 0.971 | S. cerevisiae deletion strains, locus YBR229C, strain ROT2, active compounds read low 0.993 | S. cerevisiae deletion strains, locus YCL029C, strain bik1, active compounds read low 0.967 | S. cerevisiae deletion strains, locus YDL035C, strain GPR1, active compounds read low 0.978 | S. cerevisiae deletion strains, locus YDL074C, strain BRE1, active compounds read low 1.02 | S. cerevisiae deletion strains, locus YDL101C, strain DUN1, active compounds read low 0.993 | S. cerevisiae deletion strains, locus YDL134C, strain PPH21, active compounds read low 0.996 | S. cerevisiae deletion strains, locus YDL185W, strain tfp1, active compounds read low 0.966 | S. cerevisiae deletion strains, locus YDL192W, strain arf1, active compounds read low 0.981 | S. cerevisiae deletion strains, locus YDR101C, strain arx1, active compounds read low 0.983 | S. cerevisiae deletion strains, locus YDR150W, strain NUM1, active compounds read low 0.995 | S. cerevisiae deletion strains, locus YDR162C, strain NBP2, active compounds read low 1.01 | S. cerevisiae deletion strains, locus YDR318W, strain mcm21, active compounds read low 0.965 | S. cerevisiae deletion strains, locus YDR388W, active compounds read low 0.989 | S. cerevisiae deletion strains, locus YDR502C, strain sam2, active compounds read low 0.984 | S. cerevisiae deletion strains, locus YEL061C, strain CIN8, active compounds read low 0.985 | S. cerevisiae deletion strains, locus YER110C, active compounds read low 0.966 | S. cerevisiae deletion strains, locus YER155C, strain BEM2, active compounds read low 0.999 | S. cerevisiae deletion strains, locus YER167W, strain BCK2, active compounds read low 0.958 | S. cerevisiae deletion strains, locus YGL078C, strain dbp3, active compounds read low 0.979 | S. cerevisiae deletion strains, locus YGL086W, strain mad1, active compounds read low 0.963 | S. cerevisiae deletion strains, locus YGL248W, strain PDE1, active compounds read low 0.999 | S. cerevisiae deletion strains, locus YGR078C, strain PAC10, active compounds read low 1.02 | S. cerevisiae deletion strains, locus YGR135W, strain pre9, active compounds read low 0.991 | S. cerevisiae deletion strains, locus YGR229C, strain SMI1, active compounds read low 1.01 | S. cerevisiae deletion strains, locus YGR252W, strain gcn5, active compounds read low 0.925 | S. cerevisiae deletion strains, locus YHR030C, strain SLT2, active compounds read low 0.972 | S. cerevisiae deletion strains, locus YHR079C, strain IRE1 (second series), active compounds read low 0.992 | S. cerevisiae deletion strains, locus YHR094C, strain hxt1, active compounds read low 0.957 | S. cerevisiae deletion strains, locus YHR129C, strain ARP1, active compounds read low 0.997 | S. cerevisiae deletion strains, locus YHR200W, strain rpn10, active compounds read low 0.964 | S. cerevisiae deletion strains, locus YIL066C, strain RNR3, active compounds read low 0.996 | S. cerevisiae deletion strains, locus YIL073C, strain SPO22, active compounds read low 0.899 | S. cerevisiae deletion strains, locus YIL125W, strain kgd1, active compounds read low 0.984 | S. cerevisiae deletion strains, locus YIR030C, strain dcg1, active compounds read low 0.978 | S. cerevisiae deletion strains, locus YJL095W, strain BCK1, active compounds read low 1.03 | S. cerevisiae deletion strains, locus YJL134W, strain LCB3, active compounds read low 0.99 | S. cerevisiae deletion strains, locus YJL168C, strain set2, active compounds read low 0.986 | S. cerevisiae deletion strains, locus YJL187C, strain SWE1 (second series), active compounds read low 0.999 | S. cerevisiae deletion strains, locus YJR043C, strain POL32, active compounds read low 0.952 | S. cerevisiae deletion strains, locus YJR075W, strain HOC1, active compounds read low 1.05 | S. cerevisiae deletion strains, locus YKL009W, strain mrt4, active compounds read low 0.977 | S. cerevisiae deletion strains, locus YKL068W, active compounds read low 0.975 | S. cerevisiae deletion strains, locus YKL085W, strain MDH1 (second series), active compounds read low 0.995 | S. cerevisiae deletion strains, locus YKL085W, strain MDH1, active compounds read low 0.995 | S. cerevisiae deletion strains, locus YKL190W, strain CNB1, active compounds read low 0.998 | S. cerevisiae deletion strains, locus YKR001C, strain vps1, active compounds read low 0.969 | S. cerevisiae deletion strains, locus YLR039C, strain RIC1, active compounds read low 0.942 | S. cerevisiae deletion strains, locus YLR058C, strain SHM2, active compounds read low 0.988 | S. cerevisiae deletion strains, locus YLR102C, strain apc9, active compounds read low 0.98 | S. cerevisiae deletion strains, locus YLR262C, strain YPT6, active compounds read low 0.982 | S. cerevisiae deletion strains, locus YLR268W, strain sec22, active compounds read low 1 | S. cerevisiae deletion strains, locus YLR330W, strain CHS5, active compounds read low 0.987 | S. cerevisiae deletion strains, locus YLR342W, strain FKS1 (second series), active compounds read low 0.957 | S. cerevisiae deletion strains, locus YLR371W, strain rom2, active compounds read low 0.968 | S. cerevisiae deletion strains, locus YLR418C, strain cdc73, active compounds read low 1.02 | S. cerevisiae deletion strains, locus YML016C, strain PPZ1, active compounds read low 0.99 | S. cerevisiae deletion strains, locus YML032C, strain rad52, active compounds read low 0.951 | S. cerevisiae deletion strains, locus YML124C, strain tub3, active compounds read low 0.976 | S. cerevisiae deletion strains, locus YMR078C, strain ctf18, active compounds read low 0.968 | S. cerevisiae deletion strains, locus YMR223W, strain ubp8, active compounds read low 0.951 | S. cerevisiae deletion strains, locus YMR263W, strain SAP30, active compounds read low 1.01 | S. cerevisiae deletion strains, locus YMR307W, strain GAS1, active compounds read low 0.955 | S. cerevisiae deletion strains, locus YNL067W, strain RPL9B, active compounds read low 1 | S. cerevisiae deletion strains, locus YNL128W, strain TEP1, active compounds read low 0.99 | S. cerevisiae deletion strains, locus YNL153C, strain GIM3, active compounds read low 1.02 | S. cerevisiae deletion strains, locus YNL233W, strain BNI4, active compounds read low 1.02 | S. cerevisiae deletion strains, locus YNL250W, strain rad50, active compounds read low 0.973 | S. cerevisiae deletion strains, locus YNL271C, strain bni1, active compounds read low 0.993 | S. cerevisiae deletion strains, locus YNL298W, strain CLA4, active compounds read low 0.967 | S. cerevisiae deletion strains, locus YNL307C, strain MCK1, active compounds read low 0.952 | S. cerevisiae deletion strains, locus YNL322C, strain KRE1, active compounds read low 0.979 | S. cerevisiae deletion strains, locus YNR052C, strain pop2, active compounds read low 0.961 | S. cerevisiae deletion strains, locus YOL006C, strain TOP1, active compounds read low 1.03 | S. cerevisiae deletion strains, locus YOL012C, strain htz1 1.06 | S. cerevisiae deletion strains, locus YOL147C, strain pex11, active compounds read low 0.973 | S. cerevisiae deletion strains, locus YOR061W, strain CKA2, active compounds read low 0.998 | S. cerevisiae deletion strains, locus YOR069W, strain VPS5, active compounds read low 0.991 | S. cerevisiae deletion strains, locus YOR136W, strain idh2, active compounds read low 0.96 | S. cerevisiae deletion strains, locus YOR144C, strain elg1, active compounds read low 0.982 | S. cerevisiae deletion strains, locus YOR184W, strain ser1, active compounds read low 0.93 | S. cerevisiae deletion strains, locus YOR316C, strain cot1, active compounds read low 0.977 | S. cerevisiae deletion strains, locus YPL055C, strain LGE1, active compounds read low 1 | S. cerevisiae deletion strains, locus YPL241C, strain CIN2, active compounds read low 0.997 | S. cerevisiae deletion strains, locus YPR119W, strain clb2, active compounds read low 0.989 | S. cerevisiae deletion strains, locus YPR141C, strain kar3, active compounds read low 0.99 | S. cerevisiae deletion strains, locus YPR163C, strain tif3, active compounds read low 0.96 | S. cerevisiae deletion strains, locus YPR167C, strain met16, active compounds read low 0.98 | S. cerevisiae deletion strains, strain wtn01, active compounds read low 1.01 | S. cerevisiae strains, strain wild type, active compounds read low 0.989
